Measurements published in PubChem BioAssay AID1159580 (chemical genetic matrix, 2015).
Several values for one entry are separate records, joined by “and”; a condition that tells them apart may be missing. Equal values may be shown once. In all, about 5,500 compounds went through this assay and about 2,000 (36%) were called active. Not shown: some 18% with an inconclusive outcome. Cut-off read from the data, not from the text of the source: active = normalized growth mostly below about 0.91 (no sharp cut-off); inconclusive = no clear call, values can overlap the other calls; inactive = mostly above about 0.92. This is one part of the list.

Assay: chemical genetic growth profiling, strain panel (AID 1159580);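 note: tested at 20 µM; growth read once vehicle control cultures reached saturation at 30 °C; 1 = growth at the plate median or of vehicle wells; lower values mean less growth of the strain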
Settings: S. cerevisiae deletion strains, growth OD

Measured: normalized growth

COc1ccc(-c2coc3c(O)c(OC)ccc3c2=O)cc1
0.757 (active) and 1 (inactive): locus YJL095W, strain BCK1, stronger effect = lower value
inactive: locus YAL021C, strain ccr4, stronger effect = lower value 0.907 | locus YAL026C, strain drs2, stronger effect = lower value 0.944 | locus YAL030W, strain snc1, stronger effect = lower value 0.966 | locus YBL061C, strain skt5, stronger effect = lower value 0.983 | locus YBR171W, strain sec66, stronger effect = lower value 0.957 | locus YBR279W, strain paf1, stronger effect = lower value 0.977 | locus YCL011C, strain gbp2, stronger effect = lower value 0.927 | locus YCL029C, strain bik1, stronger effect = lower value 0.914 | locus YCL069W, strain vba3, stronger effect = lower value 0.945 | locus YCR088W, strain abp1, stronger effect = lower value 0.973 | locus YDL005C, strain med2, stronger effect = lower value 1.01 | locus YDL035C, strain GPR1, stronger effect = lower value 0.874 | locus YDL040C, strain nat1, stronger effect = lower value 0.987 | locus YDL074C, strain BRE1, stronger effect = lower value 0.786 | locus YDL101C, strain DUN1, stronger effect = lower value 0.932 | locus YDR001C, strain nth1, stronger effect = lower value 1 | locus YDR069C, strain doa4, stronger effect = lower value 1 | locus YDR195W, strain ref2 1.01 | locus YDR297W, strain sur2, stronger effect = lower value 0.967 | locus YDR334W, strain swr1, stronger effect = lower value 0.96 | locus YDR335W, strain msn5, stronger effect = lower value 0.93 | locus YDR388W, stronger effect = lower value 0.944 | locus YDR502C, strain sam2, stronger effect = lower value 0.936 | locus YEL003W, strain gim4, stronger effect = lower value 0.944 | locus YEL037C, strain rad23, stronger effect = lower value 0.959 | locus YEL061C, strain CIN8 (second series), stronger effect = lower value 0.963 | locus YEL061C, strain CIN8, stronger effect = lower value 0.931 | locus YER015W, strain faa2, stronger effect = lower value 0.939 | locus YER016W, strain bim1, stronger effect = lower value 0.966 | locus YER110C, stronger effect = lower value 0.904 | locus YER111C, strain swi4, stronger effect = lower value 0.993 | locus YER155C, strain BEM2, stronger effect = lower value 0.942 | locus YFR010W, strain ubp6, stronger effect = lower value 1 | locus YGL078C, strain dbp3, stronger effect = lower value 0.959 | locus YGL167C, strain pmr1, stronger effect = lower value 0.976 | locus YGL173C, strain kem1, stronger effect = lower value 0.97 | locus YGL227W, strain vid30, stronger effect = lower value 0.983 | locus YGL248W, strain PDE1, stronger effect = lower value 0.906 | locus YGL253W, strain hxk2, stronger effect = lower value 0.954 | locus YGR135W, strain pre9, stronger effect = lower value 0.916 | locus YGR252W, strain gcn5, stronger effect = lower value 0.781 | locus YHR013C, strain ard1, stronger effect = lower value 0.966 | locus YHR027C, strain rpn1, stronger effect = lower value 0.98 | locus YHR030C, strain SLT2, stronger effect = lower value 0.943 and 1.02 | locus YHR079C, strain IRE1 (second series), stronger effect = lower value 0.955 | locus YHR079C, strain IRE1, stronger effect = lower value 1.01 | locus YHR094C, strain hxt1, stronger effect = lower value 0.941 | locus YIL073C, strain SPO22, stronger effect = lower value 0.824 | locus YIL125W, strain kgd1, stronger effect = lower value 0.948 | locus YIR030C, strain dcg1, stronger effect = lower value 0.944 | locus YJL092W, strain hpr5, stronger effect = lower value 0.982 | locus YJL095W, strain BCK1 (second series), stronger effect = lower value 0.959 | locus YJL115W, strain asf1, stronger effect = lower value 0.943 | locus YJL134W, strain LCB3, stronger effect = lower value 0.937 | locus YJL154C, strain vps35, stronger effect = lower value 0.974 | locus YJL164C, strain tpk1, stronger effect = lower value 0.941 | locus YJL168C, strain set2, stronger effect = lower value 0.954 | locus YJL187C, strain SWE1 (second series), stronger effect = lower value 0.904 | locus YJR066W, strain TOR1, stronger effect = lower value 0.959
active: locus YBR009C, strain hhf1, stronger effect = lower value 0.887 | locus YBR021W, strain FUR4, stronger effect = lower value 0.818 | locus YBR023C, strain chs3, stronger effect = lower value 0.887 | locus YBR229C, strain ROT2, stronger effect = lower value 0.905 | locus YBR231C, strain swc5, stronger effect = lower value 0.893 | locus YCL016C, strain dcc1, stronger effect = lower value 0.877 | locus YDL185W, strain tfp1, stronger effect = lower value 0.888 | locus YDL192W, strain arf1, stronger effect = lower value 0.837 | locus YDR101C, strain arx1, stronger effect = lower value 0.863 | locus YDR137W, strain rgp1, stronger effect = lower value 0.696 | locus YDR159W, strain sac3, stronger effect = lower value 0.797 | locus YDR162C, strain NBP2, stronger effect = lower value 0.755 | locus YDR318W, strain mcm21, stronger effect = lower value 0.871 | locus YDR392W, strain spt3, stronger effect = lower value 0.383 | locus YER155C, strain BEM2 (second series), stronger effect = lower value 0.54 | locus YER167W, strain BCK2, stronger effect = lower value 0.87 | locus YGL086W, strain mad1, stronger effect = lower value 0.862 | locus YGL240W, strain doc1, stronger effect = lower value 0.851 | locus YHR129C, strain ARP1, stronger effect = lower value 0.907 | locus YHR142W, strain chs7, stronger effect = lower value 0.832 | locus YHR200W, strain rpn10, stronger effect = lower value 0.902 | locus YIL066C, strain RNR3, stronger effect = lower value 0.757 | locus YJL129C, strain trk1, stronger effect = lower value 0.731 | locus YJL166W, strain qcr8, stronger effect = lower value 0.828
